In the library only some 1.6% were active in any assay of this set; here they are far more common.
ABCB6 inh MLPCN – blocks the human ABCB6 transporter; Q9NP58; K562-ABCB6 porphyrin accumulation, flow cytometry, 1 h; stronger effect = lower value; fluorescence ratio to DMSO, % at 10 µM; hit rate 0.19% among 360,000; AID 602162;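 active means fluorescence ratio to DMSO below 75%, the collection mean minus 3 SD; inconclusive means too few cells collected in the well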;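 further: signal is porphyrin accumulated inside mitochondria; lower ratio means ABCB6 inhibition with less porphyrin fluorescence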
Glyco luc inh – blocks N-linked glycosylation in D54 reporter cells. hit rate 0.23% among 360,000. AID 588692. D54 ERlucT glycosylation luciferase reporter, 24 h; percent of 100 nM tunicamycin response. reporter increase, % at 12.5 µM;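 active means mean luciferase reporter signal, scaled so untreated is 0 and the glycosylation-blocking control 100, at or above a set limit in every replicate; inconclusive means mean reaches the limit but not every replicate does; inactive means mean below the limit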;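 further: luciferase carries N-glycosylation sites so blocking glycosylation raises the light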
Vif inh – inhibitors of HIV Vif; HEK293T cells, Vif self-association by quenched fluorescence, imaging, 24 h; AID 602346; hit rate 0.35% among 340,000; inhibition, % at 7.49 µM; in the data active means inhibition above about 50%, passing the limit was not always enough; inconclusive means no clear call, values can overlap the other calls; inactive means below about 31%
RAD54 inh – RAD54 (human) branch migration inhibition | hit rate 0.14% among 360,000 | inhibition, % at 10.4 µM | Q92698 | RAD54 Holliday junction branch migration, FAM/BHQ fluorescence;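 active means mean normalized replicate activity at least 40 and at least half of replicates scoring 40 or more; inconclusive means only one of the two criteria met; inactive means mean below 40 and under half of replicates reaching 40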;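 further: inhibitors cause a drop in the FAM fluorescence signal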
Target sequence (Q92698 whole entry, looked up): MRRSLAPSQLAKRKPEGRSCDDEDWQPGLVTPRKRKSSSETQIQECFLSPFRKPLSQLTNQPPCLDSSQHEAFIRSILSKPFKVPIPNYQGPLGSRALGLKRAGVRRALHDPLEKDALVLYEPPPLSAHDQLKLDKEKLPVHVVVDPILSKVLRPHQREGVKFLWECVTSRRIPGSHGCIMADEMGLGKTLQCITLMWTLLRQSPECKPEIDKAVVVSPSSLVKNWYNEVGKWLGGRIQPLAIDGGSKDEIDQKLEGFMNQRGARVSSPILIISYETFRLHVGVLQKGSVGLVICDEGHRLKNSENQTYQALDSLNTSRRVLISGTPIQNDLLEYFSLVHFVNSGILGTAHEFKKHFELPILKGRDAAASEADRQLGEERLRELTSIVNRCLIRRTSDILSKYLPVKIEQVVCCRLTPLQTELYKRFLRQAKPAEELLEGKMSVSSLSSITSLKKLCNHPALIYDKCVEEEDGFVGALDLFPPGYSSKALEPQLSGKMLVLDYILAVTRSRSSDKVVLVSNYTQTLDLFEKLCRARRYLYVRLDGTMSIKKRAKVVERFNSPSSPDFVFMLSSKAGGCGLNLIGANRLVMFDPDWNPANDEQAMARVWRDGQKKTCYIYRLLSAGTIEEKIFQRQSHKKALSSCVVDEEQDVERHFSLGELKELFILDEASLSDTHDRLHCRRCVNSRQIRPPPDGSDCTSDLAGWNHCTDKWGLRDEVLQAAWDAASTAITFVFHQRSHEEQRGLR
Myeloid diff MLP – myeloid differentiation induction; ER-HoxA9 myeloid progenitors, lysozyme-GFP differentiation, flow cytometry; calls only at 10 µM; hit rate 1% among 360,000; AID 624256;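 active means normalized GFP-positive differentiation at or above the plate's own cutoff, the solvent-only control mean plus 3 SD; inconclusive means no clear call, values can overlap the other calls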;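 further: cells exposed to compound for four days before flow analysis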
A number is an active result; . = inactive; ? = inconclusive; / = no result shown; + = active, no number.

SMILES	ABCB6 inh MLPCN	Glyco luc inh	Vif inh	RAD54 inh	Myeloid diff MLP
CC(C)(C)OC(=O)N1CCC(c2c(C(=O)NCC3CCN(C4CCCC4)C3)cnn2-c2ccc(F)cc2)CC1 (stereo unspecified)	.	.	60	.	.
Cc1c(Cc2ccccc2)c(=O)oc2cc(OC(=O)c3ccccc3)ccc12	.	.	.	.	.
C[C@H]1CN([C@@H](C)CO)C(=O)c2cc(NS(=O)(=O)c3cccs3)ccc2O[C@H]1CN(C)CC1CCCCC1	/	/	/	.	/
COC(=O)c1sccc1NC(=O)c1ccc(C)cc1	.	.	.	.	.
O=C1C(Cl)=C(Nc2ccc(O)cc2)C(=O)c2ccccc21	66.0	.	.	/	?
COc1cc(/C=C2/CCC/C(=C\c3cc(O)c(OC)c(Cl)c3)C2=O)cc(Cl)c1O	.	35	.	.	/
Cc1noc(C)c1NC(=O)N(C)C[C@@H]1Oc2ccc(NC(=O)c3ccncc3)cc2C(=O)N([C@H](C)CO)C[C@@H]1C	/	/	/	.	/
COc1ccc(NC(=O)N(C)C[C@H]2Oc3c(NS(=O)(=O)c4cccs4)cccc3C(=O)N([C@@H](C)CO)C[C@H]2C)cc1	/	/	/	.	/
O=C1CCCCC(=O)N(c2ccccc2)c2ccccc21	.	.	.	.	+
CC(=O)Nc1ccc(/C=C/c2ccc3cccc([N+](=O)[O-])c3n2)cc1	.	.	.	.	+
C[C@H]1CN([C@@H](C)CO)C(=O)Cc2cc(NC(=O)Cn3cnnn3)ccc2O[C@H]1CN(C)CC1CCCCC1	/	/	/	.	/
CCC1c2ccc(C)n2CCN1C(=O)Nc1ccccc1C(=O)OC (stereo unspecified)	.	.	.	/	.
Cc1cc(C)n(C(CC(=O)N2CCc3ccccc3C2)C(=O)O)n1 (stereo unspecified)	.	.	.	.	+
Cc1nnc(SC(C)C(=O)Nc2sc3c(c2C#N)CCCC3)[nH]c1=O (stereo unspecified)	.	.	53	.	.
OCC(O)CN1CCN(c2ccccc2)CC1 (stereo unspecified)	.	.	.	.	+
O=C(c1ccc(F)cc1)N1CCCCN2[C@H](CO)[C@@H](c3ccc(-c4ccc(F)cc4)cc3)[C@H]2C1	/	/	/	.	/
COc1ccc(OC)c(/C=C/c2nc3ccccc3[nH]c2=O)c1	.	.	+	.	.
Cc1ccccc1S(=O)(=O)Cc1ccc(C(=O)NCCCN(C)Cc2ccccc2)o1	.	.	.	.	.
COC1=C(Nc2ccc(OC)cc2)C(=O)c2ccccc2C1=O	.	.	.	/	.
O=C1CC2(CCOCC2)Oc2ccc3ccccc3c21	.	.	/	.	.
COc1cccc(Nc2nc(C(N)Cc3ccc(F)cc3)cs2)n1 (stereo unspecified)	.	.	.	.	+
CC(C)C1N=C(c2ccc3c(c2)OCO3)CC(c2ccccc2O)N1 (stereo unspecified)	.	37	.	.	.
COc1ccc(-n2nc(C(=O)NCC(=O)N3CCN(c4ccccn4)CC3)c3ccccc3c2=O)c(OC)c1	.	.	.	.	.
CN(C)C(=O)c1cc2c(c(-c3cccc(-c4ccc(F)cc4)c3)n1)[C@H](CCO)N([S@@](=O)C(C)(C)C)C2	/	/	/	.	/
CC(=O)Nc1sc(/C(C#N)=C\c2cccc(Cl)c2)nc1-c1ccc(C)cc1	.	.	.	.	+
SMILES	ABCB6 inh MLPCN	Glyco luc inh	Vif inh	RAD54 inh	Myeloid diff MLP
COc1ccc(N(Cc2cc3cccc(C)c3[nH]c2=O)S(=O)(=O)c2ccc(OC)cc2)cc1	.	.	.	.	+
O=C(CNC(=O)c1ccc(Br)o1)Nc1cccc(-c2cnc3ccccc3n2)c1	.	26	.	.	.
CC1CC(=O)C2=C(C1)Nc1ccccc1N(C(=O)COc1ccccc1)C2c1ccco1 (stereo unspecified)	.	.	.	.	+
O=S1(=O)N=C(N2CCCC2)c2ccccc21	.	.	.	.	.
Cc1ccc(/C=N/NC(=O)c2ccccc2OCc2ccc(F)cc2)o1	.	.	.	.	.
CC1CN(CC(=O)Nc2nc(-c3ccc(Cl)cc3)cs2)CC(C)O1 (stereo unspecified)	.	.	.	.	+
O=C(Nc1nccs1)[C@@H]1[C@@H](CO)[C@@H]2Cn3c(cccc3=O)[C@@H]2N1C(=O)C1CCCCC1	/	/	/	.	/
CNC[C@@H]1OCCCC[C@H](C)Oc2ccc(NC(=O)Cc3ccccc3)cc2C(=O)N([C@@H](C)CO)C[C@@H]1C	/	/	/	.	/
